From PMC6212833
In all, about 2,000 compounds went through this assay and about 15 (0.8%) showed an effect of 50% or more. The sample as a whole holds a higher share of strong results than the screen did.

System: Balamuthia mandrillaris (ATCC PRA-291) trophozoites, axenic culture
Test: primary screen, percent inhibition; higher = more effect of the substance;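 also: 0% = vehicle wells and 100% = lysate wells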
Conditions: 20 µM
Experimental: Screening of a clinically approved library of compounds, compiled by the Small Molecule Discovery Center (SMDC) at the UCSF, was completed at 20 µM in 0.2% DMSO. All 2,177 drugs in the library were stored as 10 mM stocks dissolved in 100% DMSO (Sigma-Aldrich) at −20°C. B. mandrillaris amoebae were resuspended in axenic medium and distributed into opaque 384-well plates (Corning) at a density of 3,000 amoebae per well using a BioMek NX liquid handler. Negative-control wells were treated with vehicle only (0.2% DMSO in axenic medium), and positive-control wells simulating total destruction of amoebae were seeded with amoeba lysate generated by 3 consecutive freeze-thaw cycles. Following 72 h of incubation, 30 µl of CellTiter Glo reagent (CTG; Promega) was added to each well. The luminescence was measured with a Promega GloMax-Multi+ plate reader at 2, 4, and 8 h after CTG addition. […] The B-score, representing a plate-based statistical approach for correcting row, column, and edge effects, was also calculated for each compound in the library (75).

SMILES | % Inhibition
COc1ccc2cc1Oc1ccc(cc1)C[C@H]1c3c(cc4c(c3Oc3cc5c(cc3OC)CCN(C)[C@@H]5C2)OCO4)CCN1C | -18.5%
Nc1c(Br)cc(Br)cc1CNC1CCC(O)CC1 (centres unmarked) | 20.4%
CCCCC(=O)N(Cc1ccc(-c2ccccc2-c2nn[nH]n2)cc1)[C@H](C(=O)O)C(C)C | 21.1%
C[N+]1(C)[C@@H]2C[C@@H](OC(=O)C(O)(c3cccs3)c3cccs3)C[C@H]1[C@@H]1O[C@@H]12 | 11.2%
O=c1[nH]c(=O)n([C@H]2C[C@H](O)[C@@H](CO)O2)cc1F | 4.91%
NCCCC(N)C(=O)O (centres unmarked) [131504-L4] | 14.1%
COc1ccc2c3c1O[C@H]1[C@@H](O)C=C[C@H]4[C@@H](C2)N(C)CC[C@@]341 | 10.8%
CO[C@H]1O[C@@H]2O[C@@]3(C)CC[C@H]4[C@H](C)CC[C@@H]([C@H]1C)[C@@]24OO3 | 48.7%
Nc1c2c(nc3ccccc13)CCCC2 | 30.5%
CCC(=O)OCC(=O)[C@@]1(OC(=O)CC)[C@H](C)CC2C3C([C@@H](O)C[C@@]21C)[C@@]1(C)C=CC(=O)C=C1C[C@H]3Cl (some centres unmarked) | 13.3%
C[C@H]1CN(C[C@H](Cc2ccccc2)C(=O)NCC(=O)O)CC[C@@]1(C)c1cccc(O)c1 | 13.2%
CC[C@]1(O)C[C@H]2CN(CCc3c([nH]c4ccccc34)[C@@](C(=O)OC)(c3cc4c(cc3OC)N(C=O)[C@H]3[C@@](O)(C(=O)OC)[C@H](OC(C)=O)[C@]5(CC)C=CCN6CC[C@]43[C@@H]65)C2)C1 | 9.62%
COc1ccc2cc([C@H](C)C(=O)O)ccc2c1 [130714-L6] | 22.7%
Cc1nnc(SCC2=C(C(=O)O)N3C(=O)[C@@H](NC(=O)Cn4cnnn4)[C@H]3SC2)s1 | 10.9%
COc1ccc(OC)c(C(O)C(C)N)c1 (centres unmarked) | 16.7%
CO[C@H]1/C=C/O[C@@]2(C)Oc3c(C)c(O)c4c(O)c(c(/C=N\N5CCN(C)CC5)c(O)c4c3C2=O)NC(=O)/C(C)=C\C=C\C(C)[C@H](O)[C@@H](C)[C@@H](O)[C@@H](C)[C@@H](OC(C)=O)[C@@H]1C (some centres unmarked) | 30.6%
C=CCNc1nc(NCC=C)nc(N2CCN(C(c3ccc(F)cc3)c3ccc(F)cc3)CC2)n1 | 13.4%
O=C(O)C1=C(CSc2nnnn2CS(=O)(=O)O)CS[C@@H]2C(NC(=O)[C@H](O)c3ccccc3)C(=O)N12 (some centres unmarked) | 15.1%
C=CCCCCCCCCC(=O)O [735790-L3] | 30.5%

SMILES | % Inhibition
CN(C)CCC=C1c2ccccc2C=Cc2ccccc21 | 23.3%
N=C(NCCCCCCNC(=N)NC(=N)Nc1ccc(Cl)cc1)NC(=N)Nc1ccc(Cl)cc1 | 63.6%
CCCCCCOC(=O)/N=C(\N)c1ccc(NCc2nc3cc(C(=O)N(CCC(=O)OCC)c4ccccn4)ccc3n2C)cc1 [756753-L2] | 20.4%
CNC1(c2ccccc2Cl)CCCCC1=O (centres unmarked) | 1.15%
O=C(O)CCCO | 19%
O=C(Nc1cccc2c(=O)cc(-c3nn[nH]n3)oc12)c1ccc(OCCCCc2ccccc2)cc1 | -2.25%
CCN(CC)CCNC(=O)c1c(C)[nH]c(/C=C2\C(=O)Nc3ccc(F)cc32)c1C | 6.48%
Clc1ccc(CSC(Cn2ccnc2)c2ccc(Cl)cc2Cl)cc1 (centres unmarked) | 15.3%
CNCCCC12CCC(c3ccccc31)c1ccccc12 | 15.2%
CC[C@H](NC(C)C)[C@H](O)c1ccc(O)c2nc(O)ccc12 | 6.56%
CC(=O)OCC(=O)[C@@]1(O)CCC2C3CCC4=CC(=O)CC[C@]4(C)[C@@]3(F)[C@@H](O)C[C@@]21C (some centres unmarked) | 12.2%
O=C(O)P(=O)(O)O | 19.1%
CC(C)c1nc(N(C)S(C)(=O)=O)nc(-c2ccc(F)cc2)c1/C=C/[C@@H](O)C[C@@H](O)CC(=O)O | 35.4%
COc1ccc(CC2c3cc(OC)c(OC)cc3CC[N+]2(C)CCC(=O)OCCCCCOC(=O)CC[N+]2(C)CCc3cc(OC)c(OC)cc3C2Cc2ccc(OC)c(OC)c2)cc1OC (centres unmarked) [756849-L2] | 13.9%
C/C(=C\C(=O)OCCCCCCCCC(=O)O)C[C@@H]1OC[C@H](C[C@@H]2O[C@H]2[C@@H](C)[C@H](C)O)[C@@H](O)[C@H]1O | 26.3%
Cc1c(C(N)=O)cc([N+](=O)[O-])cc1[N+](=O)[O-] | 20.6%
COC(=O)C1[C@H]2C[C@H]3c4[nH]c5ccccc5c4CCN3C[C@@H]2CC[C@@H]1O (some centres unmarked) | 22.5%
CC(=O)S[C@@H]1CC2=CC(=O)CC[C@]2(C)[C@H]2CC[C@@]3(C)[C@@H](CC[C@@]34CCC(=O)O4)C12 (some centres unmarked) | 28%
OCCN1CCN(CCCN2c3ccccc3Sc3ccc(Cl)cc32)CC1 | 33.5%
